Results as given in PubChem BioAssay (NCATS).
Where “and” joins values, the source holds several entries; their conditions need not be identical. Equal values may be shown once. Records with an inconclusive call do not appear. Calls of active or inactive are those of the source. Calls come from the whole dose curve; as a rule, active = well fitted curve in the direction sought with a large enough effect; inconclusive = small, poorly fitted or top-dose-only effect, or another doubt; inactive = no such curve, though single readings can be large; an effect the other way counts as inactive or inconclusive. *1 amine or outer side, *2 acyl side, *3 side chain or, on linkers, in order; H or OH if unused. Where a SMILES comes first, the peptide text is derived from it. [ ]: non-standard residue; d: D form. X7 = O=C([C@@H](CC(O)CCl)O[*:1])[*:2]; aIle = CC[C@@H](C)[C@H](N)C(=O)O; NMeV = CN[C@H](C(=O)O)C(C)C; NMeA = CN[C@@H](C)C(=O)O; βAla = NCCC(=O)O

Tests used:
[1] = target: Calcium and integrin-binding protein 1 (Homo sapiens) (UniProt Q99828); assay: Primary qHTS for Identification of Calcium Integrin Binding Protein 1 (CIB1) Competitor (AID 1508620);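 note: GST tagged CIB1 binding a fluorescein labelled alphaIIb integrin peptide tracer; top concentration of the series differs between compounds; % is set by controls: 0 for no effect and ±100 for the full control effect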
In short: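 Fluorescence polarization competition: CIB1-GST (1 uM final) preincubated with compound 15 min at room temperature, then FITC-labeled alphaIIb peptide (100 nM final) added for another 15 min. Polarization read at Ex 480/Em 540.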

[2] = Primary qHTS for inhibitors of nuclear receptor binding SET domain protein 2 (NSD2) in an isogenic RCH-ACV NSD2 p.E1099K mutant (9B) (AID 1645876); note: nearly all actives have a fitted effect of over 70% in size; note: potency is the fitted concentration of half-maximal effect
[3] = target: Phospholipid hydroperoxide glutathione peroxidase GPX4 (Homo sapiens) (UniProt P36969); assay: Primary qHTS Assay for Inhibitors of Recombinant Selenoprotein Glutathione Peroxidase 4 (GPX4) (AID 1845192); note: % is set by controls: 0 for no effect and ±100 for the full control effect; nearly all actives have a fitted effect of over 65% in size
In short: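 qHTS, GR-coupled: GPX4 200 nM + cpd 30 min RT → GSH 1 mM, NADPH 0.5 mM, GR 100 nM → CHP 0.5 mM start; fluor 340/450 at t0 and t15 min; no-enzyme wells as control.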

[4] = target: Luciferin 4-monooxygenase (Photinus pyralis) (UniProt P08659); assay: Primary firefly luciferase (FLuc) qHTS assay for identification of artifact compounds. (AID 1845220); conditions: outcome: dose series up to 54.1 µM unless noted; note: nearly all actives have a fitted effect of over 60% in size
In short: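 In this counter-screen for luciferase artifacts, test compounds met substrate (10 uM each luciferin and ATP) before 10 nM enzyme started the reaction. Light output was measured 5 min later.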

[5] = Primary fluorescence-based thiol-reactive (MSTI) qHTS assay for identification of artifact compounds. (AID 1845221);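 note: thiol-reactive compounds lower the probe fluorescence signal; nearly all actives have a fitted effect of over 65% in size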
In short: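 Curve-fitted percent inhibition (4-parameter Hill) derived from fluorescence, Ex 525/Em 598 nm, scaled with Acetyl-MSTI and MSTI; 1 h incubation at room temperature.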

[6] = tested on: Nanoluciferase (engineered Oplophorus gracilirostris luciferase); assay: Primary Nanoluciferase (NLuc) qHTS assay for identification of artifact compounds. (AID 1845222); note: potency is the fitted concentration of half-maximal effect
In short: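 Using secreted nanoluciferase in S16 culture medium (0.22 um filtered, 1:55 dilution), compounds were preincubated 15 min at RT. Signal was generated with Nano-Glo reagent (1:100) over 5 min.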

[7] = Primary redox qHTS assay for identification of artifact compounds. (AID 1845223);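 note: 0% = DMSO and 100% = reference compound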
In short: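 Redox-cycling detection via DTT (250 uM final) oxidation coupled to Amplex Red (25 uM)/HRP (250 mU/mL) in HBSS. 15 min preincubation plus 30 min after DTT, room temperature. Ex/Em 525/598 nm; 4-parameter Hill fit against DMSO and 10 uM DA3003.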

[8] = tested on: CRL-7250; assay: Cytotoxic Profiling of Annotated Libraries Using Quantitative High-Throughput Screening (AID 1296008); conditions: Five cell lines viability, CellTiter-Glo ATP luminescence, 48-72 h; max response: active compounds read low; note: nearly all actives have a fitted effect of over 60% in size; note: potency is the fitted concentration of half-maximal effect; for max response: % is set by controls: 0 for no effect and ±100 for the full control effect
In short: (§1)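 Compounds were pin-transferred onto cells and incubated 48 or 72 hr at 37 degree Celsius, 95% humidity. CellTiter-Glo was added, plates sat 10 min at room temperature, then ATP-coupled luminescence was imaged as the viability read-out.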

[9] = tested on: HEK293; assay: as above; conditions: Five cell lines viability, CellTiter-Glo ATP luminescence, 48-72 h; max response: active compounds read low
In short: as §1

[10] = tested on: C33A; assay: Primary qHTS to identify gynecologic anti-cancer compounds using libraries of approved drugs and bioactive compounds (AID 1345084); conditions: Gynecologic cancer cell panel viability, ATPlite luminescence, 48 h; series mostly up to 57.5 µM; note: nearly all actives have a fitted effect of over 55% in size; note: potency is the fitted concentration of half-maximal effect
In short: (§2)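 Cytotoxicity screen measuring ATP content by luciferase luminescence. Each compound is applied at five concentrations for 48 h at 37 C with 5% CO2.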

[11] = tested on: CAOV3; assay: as above; conditions: Gynecologic cancer cell panel viability, ATPlite luminescence, 48 h; series mostly up to 57.5 µM
In short: as §2

[12] = tested on: Es-2; assay: as above; conditions: Gynecologic cancer cell panel viability, ATPlite luminescence, 48 h; series mostly up to 57.5 µM
In short: as §2

[13] = tested on: Hek293T; assay: as above; conditions: Gynecologic cancer cell panel viability, ATPlite luminescence, 48 h, control line for the selectivity index; series mostly up to 57.5 µM
In short: as §2

[14] = tested on: PA-1; assay: as above; conditions: Gynecologic cancer cell panel viability, ATPlite luminescence, 48 h; series mostly up to 57.5 µM
In short: as §2

[15] = tested on: CASKI; assay: as above; conditions: Gynecologic cancer cell panel viability, ATPlite luminescence, 48 h; series mostly up to 57.5 µM
In short: as §2

[16] = tested on: JEG-3; assay: as above; conditions: Gynecologic cancer cell panel viability, ATPlite luminescence, 48 h; series mostly up to 57.5 µM
In short: as §2

[17] = tested on: OV90; assay: as above; conditions: Gynecologic cancer cell panel viability, ATPlite luminescence, 48 h; series mostly up to 57.5 µM
In short: as §2

[18] = tested on: Tov-21-G; assay: as above; conditions: Gynecologic cancer cell panel viability, ATPlite luminescence, 48 h; series mostly up to 57.5 µM
In short: as §2

[19] = tested on: Tov112D; assay: as above; conditions: Gynecologic cancer cell panel viability, ATPlite luminescence, 48 h; series mostly up to 57.5 µM
In short: as §2

[20] = tested on: NIH3T3; assay: Cytotoxic Profiling of Annotated Libraries Using Quantitative High-Throughput Screening (AID 1296008); conditions: Five cell lines viability, CellTiter-Glo ATP luminescence, 48-72 h; max response: active compounds read low; note: nearly all actives have a fitted effect of over 60% in size; note: potency is the fitted concentration of half-maximal effect; for max response: % is set by controls: 0 for no effect and ±100 for the full control effect
In short: as §1

Chain of Calcium and integrin-binding protein 1 (Homo sapiens) (Q99828 whole entry, looked up): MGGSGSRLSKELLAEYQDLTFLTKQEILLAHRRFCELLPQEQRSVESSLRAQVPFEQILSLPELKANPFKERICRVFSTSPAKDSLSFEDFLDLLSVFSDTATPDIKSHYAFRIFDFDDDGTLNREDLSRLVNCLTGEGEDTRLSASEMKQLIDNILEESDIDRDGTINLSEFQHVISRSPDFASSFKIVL
Chain of Phospholipid hydroperoxide glutathione peroxidase GPX4 (Homo sapiens) (P36969 whole entry, looked up): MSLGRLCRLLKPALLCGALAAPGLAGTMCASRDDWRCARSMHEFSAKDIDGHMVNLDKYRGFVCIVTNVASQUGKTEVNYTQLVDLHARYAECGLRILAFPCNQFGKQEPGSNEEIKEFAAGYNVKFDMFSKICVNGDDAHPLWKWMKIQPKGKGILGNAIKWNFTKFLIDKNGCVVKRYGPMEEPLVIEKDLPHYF

C=C1[C@@H](C)C2[C@H](Cc3ccccc3)NC(=O)[C@@]23C(/C=C/C[C@H](C)C[C@@](C)(O)/C=C/[C@@H]3OC(C)=O)[C@@H]1O (stereo partly specified)
active: Potency [2] 817 nM | Potency [8] 461 nM | Potency [9] 731 nM | Potency [14] 3980 nM
inactive: Potency [1] | Potency [3] | outcome [4] | Potency [5] | Potency [6] | Potency [7] | Potency [10] | Potency [11] | Potency [12] | Potency [13]

Cc1sc2c(c1C)C(c1ccc(Cl)cc1)=N[C@@H](CC(N)=O)c1nnc(C)n1-2
inactive: Potency [1] | Potency [3] | outcome [4] | Potency [5] | Potency [6] | Potency [7] | Potency [10] | Potency [15] | Potency [16]
active: Potency [2] 64.9 nM and 132 nM | Potency [8] 366 nM | Potency [9] 259 nM

C[C@@H]1[C@H](O)[C@@H](C)/C=C/C=C/CC/C=C/C=C/C=C/C=C/[C@H](O[C@H]2O[C@@H](C)[C@H](O)[C@@H](N)[C@H]2O)C[C@@H]2O[C@](O)(C[C@@H](O)[C@H](O)CC[C@@H](O)C[C@@H](O)C[C@@H](O)CC(=O)O[C@H]1C)C[C@H](O)[C@H]2C(=O)O
inactive: Potency [2] | outcome [4] | Potency [5] | Potency [6] | max response [8] -12.4% | max response [9] 0.0089% | Potency [10] | Potency [11] | Potency [15] | Potency [12] | Potency [13] | Potency [16] | Potency [17] | Potency [14] | Potency [18] | Potency [19]

CC1=C[C@H]2O[C@@H]3[C@H](O)[C@@H](O)[C@](C)([C@@]2(CO)C[C@@H]1O)[C@]31CO1
inactive: Potency [1] | Potency [3] | outcome [4] | Potency [5] | Potency [6] | Potency [7]
active: Potency [2] 728 nM | Potency [8] 5800 nM | Potency [9] 1300 nM | Potency [10] 10000 nM | Potency [11] 11200 nM | Potency [15] 11200 nM | Potency [12] 10000 nM | Potency [13] 2820 nM | Potency [17] 8910 nM | Potency [14] 3980 nM | Potency [18] 10000 nM

COc1cc2c(c(OC)c1OC)-c1ccc(SC)c(=O)cc1[C@@H](NC(C)=O)CC2
inactive: Potency [1] | Potency [3] | outcome [4] | Potency [5] | Potency [15]
active: Potency [2] 4.6 nM | Potency [6] 19000 nM | Potency [8] 9.2 nM | Potency [9] 8.2 nM

CC[C@@H](C)[C@@H]1NC(=O)[C@@H]2CCCN2C(=O)[C@@H](CC(O)CCl)OC(=O)CCNC(=O)[C@H](C)N(C)C(=O)[C@H](C(C)C)N(C)C1=O (stereo partly specified) (cyclo([NMeA][βAla][X7]P[aIle][NMeV]))
active: Potency [2] 608 nM | Potency [8] 968 nM | Potency [9] 685 nM | Potency [20] 2430 nM | Potency [10] 4470 nM | Potency [11] 3160 nM | Potency [12] 4470 nM | Potency [17] 447 nM | Potency [14] 1000 nM | Potency [19] 3550 nM
inactive: Potency [1] | outcome [4] inactive [at 25.7 µM] | Potency [5] | Potency [6] | Potency [7] | Potency [15] | Potency [16] | Potency [18]
